Test results reported in the supplement of paper PMC3334620.
Over roughly 33,000 sequences, “E-score (-0.5 to 0.5)” has its median near -0.0014; the highest 2% begin near 0.25. Only a selection was taken, and the highest values are over-represented in it overall.

Target: T1, Cad1 (UniProt P24813)
T1 sequence: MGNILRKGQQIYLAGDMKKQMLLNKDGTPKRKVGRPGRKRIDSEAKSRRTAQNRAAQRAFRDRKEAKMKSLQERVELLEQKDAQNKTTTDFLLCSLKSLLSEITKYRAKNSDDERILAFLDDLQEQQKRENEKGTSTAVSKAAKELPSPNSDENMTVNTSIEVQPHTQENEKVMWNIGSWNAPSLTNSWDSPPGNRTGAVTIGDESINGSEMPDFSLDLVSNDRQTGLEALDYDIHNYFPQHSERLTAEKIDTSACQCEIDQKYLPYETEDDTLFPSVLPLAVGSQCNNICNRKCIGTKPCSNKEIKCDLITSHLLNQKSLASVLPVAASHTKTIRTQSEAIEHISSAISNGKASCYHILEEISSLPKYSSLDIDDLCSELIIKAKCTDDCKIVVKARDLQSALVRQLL
Test: PBM E-score (8-mer binding enrichment) (E-score (-0.5 to 0.5)); higher = stronger / more preferred TF binding
Conditions: protein concentration: 100 nM; construct: GST-full length
Protocol: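 Universal 'all 10-mer' protein binding microarrays (Agilent AMADID 015681) probed with GST-tagged S. cerevisiae TFs (full-length or DBD) made by in vitro transcription/translation (PURExpress), about 100-200 nM. Bound TF was detected with fluorescent anti-GST. Each ungapped 8-mer (which stands for itself and its reverse complement) is scored by the PBM enrichment score (E-score), a modified Wilcoxon-Mann-Whitney statistic from -0.5 to +0.5, computed with the Universal PBM Analysis Suite. Scale: above 0.35 generally sequence-specific binding.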

| Sequence | PBM E-score |
| --- | --- |
| CTGCTGAA | 0.0549 |
| ACACTATC | 0.115 |
| GCGAGTTA | 0.0928 |
| AAATCGTA | -0.0277 |
| CCTTATCA | 0.257 |
| ACGCCTCT | -0.183 |
| CCGCGAAG | 0.12 |
| AGTGCGTC | -0.0502 |
| GTTGTTAA | 0.259 |
| ATACTAAA | 0.231 |
| ATCATAAG | 0.0855 |
| TGCACTAA | 0.32 |
| GAATCAAA | 0.0378 |
| ATTATAAA | 0.276 |
| CATAATAA | -0.0382 |
| ATCGATTA | 0.275 |
| TGCTAGCA | 0.263 |
| AGGTACAT | -0.172 |
| ATTGTGAA | 0.0555 |
| GACTCAAA | -0.0319 |
| CTACTTCA | -0.0482 |
| AAATTAAC | 0.0173 |
| CGCGCGAA | 0.175 |
| AGGCAAAC | -0.106 |
| AAAATTCA | 0.284 |

| Sequence | PBM E-score |
| --- | --- |
| TATCTTCA | -0.0564 |
| GGTAAGCA | 0.257 |
| AAGATGTC | -0.188 |
| CATAATCA | 0.175 |
| ATAGCTAG | -0.106 |
| ACGGATAA | 0.0973 |
| CTAATCAA | 0.238 |
| ACTAGAAT | 0.0557 |
| CCAGCCAG | -0.207 |
| ACAGAAAC | 0.116 |
| ATATATAA | 0.32 |
| CACATATA | 0.0867 |
| AAATCCAA | 0.115 |
| CAGGGTCC | -0.134 |
| ATATATAG | 0.175 |
| ACTTAGTC | -0.016 |
| AATCGACT | -0.039 |
| TACGCTCA | -0.0567 |
| AATATTAG | 0.213 |
| ACCATCAG | -0.00772 |
| ATCAATTC | -0.026 |
| CCACCATA | -0.0653 |
| ATGACATC | 0.232 |
| GAGTAACA | -0.00744 |
| ATAGCCCA | 0.062 |

| Sequence | PBM E-score |
| --- | --- |
| TACAGTAA | 0.0528 |
| ATTACCAC | 0.161 |
| CCGGTCTC | -0.161 |
| CTCAACGA | -0.0873 |
| ATTTGTGC | 0.148 |
| TGACGTCA | 0.334 |
| AAGATAGA | 0.0137 |
| TAGAGGCA | -0.166 |
| TACTTATA | 0.0796 |
| ATATAATA | 0.261 |
| ATATCATA | 0.166 |
| CATAAGCC | 0.0914 |
| CTAAGCGA | 0.0774 |
| CACAAATG | -0.0179 |
| TGCTCCAA | 0.0768 |
| AGATAGAC | 0.0347 |
| CTTGCGAA | 0.184 |
| TGTATAAA | 0.028 |
| GAGCCCAC | -0.1 |
| ATGCCAAT | -0.0122 |
| TATTGCAA | 0.19 |
| AATCGGAA | 0.211 |
| CCCAGACA | -0.108 |
| GTATTACA | 0.234 |
| CTCAATGC | -0.134 |

| Sequence | PBM E-score |
| --- | --- |
| GTATTGCA | -0.0639 |
| CAACATCG | 0.0708 |
| GCAAGGCC | 0.0338 |
| ATATTAAG | 0.115 |
| ACCGCGCG | 0.225 |
| AAATATGA | 0.234 |
| ATCAATTA | 0.255 |
| ATGGCCAT | 0.252 |
| ATAGGCGC | 0.0733 |
| AGTAAACA | 0.182 |
| GGCGCTAA | -0.0255 |
| CGCAACAA | 0.0963 |
| ATATATAC | 0.317 |
| CCAATTGC | -0.114 |
| GCTAGTCA | -0.0828 |
| GACAGCGC | 0.14 |
| AGTTTTGG | 0.127 |
| AAAAAATA | 0.0934 |
| AGTTGGAT | -0.0953 |
| AGGTCCGG | 0.0244 |
| TATATTAA | 0.326 |
| GACCGGGC | -0.104 |
| ACGGGTCT | -0.252 |
| AAGGCCAT | 0.0298 |
| TATATATA | 0.377 |

| Sequence | PBM E-score |
| --- | --- |
| AAACTTAA | 0.171 |
| AGGGGGAA | -0.248 |
| CCCTAATC | -0.076 |
| AACTTATA | 0.257 |
| CTGAGTAC | -0.06 |
| CTCCCTGA | -0.247 |
| CGTCCGAA | 0.1 |
| ACACAAAA | 0.0974 |
| GAACAAAA | 0.274 |
| GGTCGCTA | -0.112 |
| AAATTAAT | 0.288 |
| ATCATTGG | -0.0561 |
| CAGCAATA | 0.188 |
| ACTTACGG | 0.0069 |
| CCCGCCGC | -0.0389 |
| ACTTACAT | 0.0914 |
| AGAGAATA | 0.0902 |
| ACTGACAC | -0.0887 |
| ATTTAATC | 0.285 |
| GCTGACAA | 0.412 |
| TAATAACA | 0.15 |
| CACTAATC | 0.262 |
| CAAACTAA | 0.258 |
| GCGATTAA | 0.123 |
| GGCGCGTA | -0.0178 |

| Sequence | PBM E-score |
| --- | --- |
| CAACTCGA | 0.175 |
| AACGCGCT | 0.0463 |
| GCTGAACC | -0.0931 |
| GACTGCGC | -0.0924 |
| ATCAGAGA | -0.0164 |
| CCTAATCG | 0.168 |
| ACAATACA | 0.0445 |
| AAGGGGGT | -0.389 |
| GCATATGA | 0.118 |
| AACGGAAA | 0.219 |
| CTTTACCA | 0.00321 |
| ACGGAGAC | 0.128 |
| ATACCATA | 0.27 |
| ATGCCTTA | -0.158 |
| GAGTATCA | -0.045 |
| GAAATTAC | 0.234 |
| ACGGCATA | 0.16 |
| ACCAAAAC | -0.0311 |
| TGATATAA | -0.0984 |
| CTTTCAGA | 0.0705 |
| ATTCCGGG | 0.122 |
| CGTACCAG | -0.0767 |
| ACGCCTAT | -0.161 |
| TAATATGA | 0.133 |
| TGACCGCA | 0.0752 |

| Sequence | PBM E-score |
| --- | --- |
| CATGCATA | 0.156 |
| CGCACACC | 0.0191 |
| GTGGGTGA | 0.0388 |
| GTGCGCAA | 0.0688 |
| ATATAATG | 0.0839 |
| AAATATAA | 0.247 |
| ATTCCGCA | -0.0887 |
| GTGCGCTA | 0.0718 |
| AAATCGTG | 0.263 |
| GTATTTAA | 0.0263 |
| ATAACTCC | 0.0565 |
| CTTTGTAA | 0.333 |
| TACTAGTA | 0.273 |
| TATTAAAA | 0.194 |
| GATGACAA | 0.304 |
| GGCGGTAC | -0.0694 |
| CACTTCGG | -0.0116 |
| AATTACAG | 0.161 |
| GCGGCTTA | 0.227 |
| CTTAATAC | -0.0147 |
| ACAAACAT | 0.145 |
| CTCTCCTA | -0.129 |
| AAATTTAT | 0.171 |
| CGATGAAG | -0.0787 |
| CGCGCAGC | 0.103 |

| Sequence | PBM E-score |
| --- | --- |
| TAATCCAA | 0.255 |
| ACTAATCA | 0.344 |
| ACTGGAGG | 0.0173 |
| CTTATTAA | 0.42 |
| ACCTCGGG | -0.173 |
| ACGTGGAG | -0.0145 |
| ACTTACAA | 0.278 |
| CAGAGACC | -0.145 |
| GATTACTA | 0.392 |
| ATTTTCCC | 0.00868 |
| GCTGACAC | 0.247 |
| GGACATAA | 0.102 |
| AAGTCCTC | -0.0441 |
| CATTAGTC | 0.217 |
| AATAAACT | 0.12 |
| GGCCTCAA | -0.0369 |
| GCTGACCA | 0.252 |
| ATGGCCAC | -0.21 |
| AAGCCATC | 0.0891 |
| GAGAGCCC | -0.458 |
| AAATTTGG | 0.075 |
| AAACTAAG | 0.166 |
| GCGCGTAA | 0.293 |
| GGCATTGA | -0.0489 |
| ATTTCTCA | 0.0134 |

| Sequence | PBM E-score |
| --- | --- |
| AGGGCACA | -0.116 |
| ATTTCTCC | -0.0308 |
| GTCGGTGA | -0.13 |
| GTTTGTAA | 0.137 |
| CTCGTAAG | 0.264 |
| ACTTTCTA | -0.028 |
| CCCAGCAA | -0.0856 |
| AACACAGG | -0.0364 |
| ATAATTAA | 0.323 |
| ACACAATC | 0.0563 |
| AGTACCTG | -0.0799 |
| TAATACTA | 0.303 |
| CACGCGAA | 0.0527 |
| CTTTGCAA | 0.0374 |
| AGTATTAG | 0.299 |
| AATAAGAT | 0.039 |
| CGAAAACG | 0.0757 |
| AGTAGATC | -0.191 |
| TCTTATAA | 0.0694 |
